A selection: hits, their analogues and other compounds. The true share with any hit is near 4.1%.
ssDAF-12 act: activates DAF-12 receptor from parasite S. stercoralis; HEK293 ssDAF-12/GRIP1 lit1-tk-luc reporter, luminescence; % of 3 µM dafachronic acid response; activation, % at 6.8 µM; actives 1% (n = 370,000); AID 652126;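 active = activation above the mean over all tested compounds plus 3 SD, cut at about 0.9% in these data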;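 also: 0% = DMSO-only wells and 100% = 3 µM delta7-dafachronic acid wells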
hgDAF12 agonist: activates the H. glycines DAF-12 receptor ligand-binding domain; HEK293 GAL4-hgDAF12 UAS-luciferase reporter, agonist luminescence; normalized to butyrate control; actives 1.8% (n = 370,000); activation, % at 6.8 µM;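 active = activation above a cutoff set at the mean of all screened compounds plus 3 SD, cut at about 10% in these data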;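 also: 0% = DMSO wells and 100% = sodium butyrate wells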
DAX1 inh-1: inhibitors of human orphan nuclear receptor DAX1 (NR0B1); actives 0.99% (n = 340,000); P51843; AID 504766; HEK293 Gal4-DAX1 luciferase reporter, luminescence; inhibition, % at 6.75 µM;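 active = inhibition above the mean over all tested compounds plus 3 SD, cut at about 4.2% in these data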;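 also: 0% = DAX1-transfected cells with DMSO and 100% = empty-vector control cells with DMSO; inhibition shows as a rise in luminescence from relieved DAX1 repression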
Target sequence (P51843 207-470 limits assumed): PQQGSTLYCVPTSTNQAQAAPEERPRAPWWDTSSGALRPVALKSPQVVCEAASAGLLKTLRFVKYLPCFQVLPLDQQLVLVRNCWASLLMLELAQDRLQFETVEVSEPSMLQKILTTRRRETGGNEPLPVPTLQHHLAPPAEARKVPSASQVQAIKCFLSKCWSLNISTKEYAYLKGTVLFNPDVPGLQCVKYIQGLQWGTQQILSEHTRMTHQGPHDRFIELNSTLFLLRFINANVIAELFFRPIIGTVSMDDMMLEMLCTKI
hcDAF12 agonist: activators of H. contortus DAF-12 nuclear receptor; actives 1.4% (n = 370,000); activation, % at 6.8 µM; HEK293 hcDAF-12 lit1-tk-luc reporter, luminescence; 0% DMSO, 100% Δ7-dafachronic acid;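 active = activation above the mean of all tested compounds plus 3 SD, cut at about 5.5% in these data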;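 also: 100% = response to 3 µM Δ7-dafachronic acid high control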
DAX1 inh-2: inhibitors of DAX1 repression of SF-1 activated StAR promoter; HEK293T StAR-luciferase reporter, SF-1/DAX-1 repression relief; inhibition, % at 6.8 µM; actives 1.1% (n = 370,000); AID 652010;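 active = inhibition above the mean over all tested compounds plus 3 SD, cut at about 3.6% in these data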;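 also: 0% = DAX-1 cells with DMSO and 100% = cells lacking DAX-1 with DMSO; higher inhibition means more luminescence from relief of DAX-1 repression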
DAX1 conf: confirmation of human DAX1 (NR0B1) inhibitors; shares compounds with DAX1 inh-2; HEK293T StAR-promoter luciferase reporter, SF-1/DAX-1 repression; inhibition, % at 6.8 µM; actives 87% (n = 2,400); AID 652134;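 active = inhibition above the average of every tested compound plus 3 SD, cut at about 3.8% in these data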;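 also: 0% = DAX-1 cells with DMSO and 100% = no DAX-1 control cells with DMSO; active compounds raise luminescence by relieving repression of the StAR reporter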
SF1 mutant ctr: counter-screen for DAX1 inhibitors: nonselective inhibitors with SF-1 AF2 mutant. inhibition, % at 6.8 µM. actives 78% (n = 2,400). HEK293 StAR-luciferase, luminescence. shares compounds with DAX1 inh-2. AID 652136;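 active = inhibition above the mean of all tested compounds plus 3 SD, cut at about 3% in these data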;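 also: 0% = DAX-1 transfected cells with DMSO and 100% = cells without DAX-1 with DMSO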
LXRb hcDAF ctr: activates human LXR-beta, counter-screen for hcDAF-12 agonists. activation, % at 6.8 µM. 3,400 tested, under 10 active. AID 743027. HEK293 Gal4-LXR tk-luc reporter, luminescence, 24 h; normalized: DMSO 0%, positive control 100%. shares compounds with hcDAF12 agonist;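 active = mean percent activation of the reporter above a cutoff set as the average over tested compounds plus their standard deviation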
Target sequence (P55055 whole entry, looked up, the tested form may be a part): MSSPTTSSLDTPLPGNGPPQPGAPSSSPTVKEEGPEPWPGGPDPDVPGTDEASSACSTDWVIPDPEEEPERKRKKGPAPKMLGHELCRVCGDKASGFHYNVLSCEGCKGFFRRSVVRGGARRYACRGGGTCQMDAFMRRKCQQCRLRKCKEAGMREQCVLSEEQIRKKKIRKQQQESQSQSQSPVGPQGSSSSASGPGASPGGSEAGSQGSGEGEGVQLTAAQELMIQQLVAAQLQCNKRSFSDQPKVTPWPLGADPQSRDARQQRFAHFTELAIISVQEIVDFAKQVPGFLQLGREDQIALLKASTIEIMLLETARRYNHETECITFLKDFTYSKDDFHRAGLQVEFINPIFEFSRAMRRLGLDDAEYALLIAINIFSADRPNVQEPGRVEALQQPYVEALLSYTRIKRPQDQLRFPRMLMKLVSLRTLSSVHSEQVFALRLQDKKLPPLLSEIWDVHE
hcDAF12 ag: hcDAF-12 agonism, confirmation assay. actives 61% (n = 3,400). HEK293 hcDAF-12 lit1-tk-luc reporter, luminescence; % of Δ7-dafachronic acid response. activation, % at 6.8 µM. AID 743032. shares compounds with hcDAF12 agonist;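 active = mean activation across triplicate tests above the threshold derived from the earlier primary screen, cut at about 5.5% in these data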;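 also: 0% = DMSO only wells and 100% = 3 µM Δ7-dafachronic acid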
hgDAF12 conf: hgDAF-12 agonism, confirmation assay; HEK293 GAL4-hgDAF12 luciferase reporter, agonist mode; percent of butyrate response; shares compounds with hgDAF12 agonist; activation, % at 6.8 µM; actives 80% (n = 3,300);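 active = mean activation over triplicate wells above the hit cutoff derived from the earlier primary screen, cut at about 11% in these data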;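 also: 0% = DMSO low control and 100% = 2 mM sodium butyrate high control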
LXRb DAF12 ctr: activates human LXR-beta, counter-screen for DAF-12 agonists; shares compounds with hgDAF12 agonist; HEK293 Gal4-LXR luciferase reporter, 24 h; activation, % at 6.8 µM; 3,300 tested, under 10 active;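 active = mean activation of the triplicate above a set limit carried over from the primary screen, none filed active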
Active calls of the source: *; · = no result given.

SMILES | ssDAF-12 act | hgDAF12 agonist | DAX1 inh-1 | hcDAF12 agonist | DAX1 inh-2 | DAX1 conf | SF1 mutant ctr | LXRb hcDAF ctr | hcDAF12 ag | hgDAF12 conf | LXRb DAF12 ctr
Cc1[nH][nH]c(=O)c1C(c1ccccc1[N+](=O)[O-])C(C#N)C#N (stereo not drawn) | -1 | 2 | 1 | 1 | 0 | · | · | · | · | · | ·
COc1ccc2cc(C[C@@H]3CC[C@@H](CO)O3)ccc2c1 | 0 | 15* | 2 | 4 | 5.0* | 8.1* | 5.4* | · | · | 12* | 1
Cc1c(NC(=S)NC(=O)c2sc3ccccc3c2Cl)cccc1C(=O)O | 0 | 18* | -1 | 3 | 5.9* | 9.6* | 6.8* | · | · | 16* | 1
CCN(CC)CCN(C(=O)c1ccc2ncsc2c1)c1nc2cc3c(cc2s1)OCO3 | 2.6* | 17* | -1 | 16* | 15* | 11* | 11* | 1 | 11* | 15* | 1
CN(CCN1CCOCC1)Cc1nc(-c2cccs2)no1 | -1 | 2 | 2 | 1 | 1 | · | · | · | · | · | ·
O=C(Nc1ccc2c(c1)Cc1ccccc1-2)c1ccco1 | 0 | 17* | 3 | 6.3* | 5.6* | 17* | 10* | · | · | 21* | 1
Nc1c(C(=O)Nc2ccc(Cl)cc2)oc2ccccc12 | 2.2* | 20* | 4.3* | 22* | 6.4* | 15* | 11* | 2 | 16* | 24* | 1
CC(=O)c1cccc(Nc2nc(-c3ccccc3)cs2)c1 | 1.0* | 21* | 1 | 9.8* | 9.7* | 11* | 7.0* | 2 | 5 | 19* | 1
O=C(OCc1cc([N+](=O)[O-])cc2c1OCOC2)c1ccc2ccccc2n1 | -2 | 2 | 0 | 1 | 0 | · | · | · | · | · | ·
C[C@H](CCCCC1(C)OCCO1)CCC(=O)N(c1ccccc1)c1ccccc1 | -1 | 0 | · | -2 | -2 | · | · | · | · | · | ·
N#C/C(=C\c1ccc(-c2ccc(C(=O)O)cc2)o1)C(=O)NCC1CCCO1 (stereo not drawn) | · | · | 1 | · | · | · | · | · | · | · | ·
CCCCNC(=O)Nc1nc2ccccc2s1 | 0 | 15* | 8.8* | 3 | 5.5* | 11* | 4.8* | · | · | 15* | 1
CC1CCN(S(=O)(=O)c2ccc(C(=O)Nc3ncccc3O)cc2)CC1 | 0 | 16* | 3 | 0 | 6.3* | 8.4* | 4.3* | · | · | 15* | 0
Cc1ccc(C(=O)Nc2nc3ccccc3s2)s1 | 1 | 21* | 1 | 12* | 4.8* | 16* | 6.2* | 2 | 11* | 22* | 1
C/C(=N\Nc1ccc(C#N)cc1[N+](=O)[O-])c1ccc(O)cc1 | -1 | 0 | 1 | 1 | 1 | · | · | · | · | · | ·
COc1ccc(C(=O)c2c3ccc(OC)cc3[n+]([O-])n2CCCC(N)=O)cc1 | 0 | -1 | 0 | 2 | -1 | · | · | · | · | · | ·
O=C(COc1ccc2ccccc2c1Br)N1CCCCC1 | · | · | 3 | · | · | · | · | · | · | · | ·
Cc1ccc(NC(=S)c2nc3ccccc3[nH]2)c(C)c1 | 1.6* | 24* | 1 | 6.8* | 5.1* | 17* | 8.1* | 2 | 13* | 19* | 1
COc1ccc2c(c1OC)C(=O)OC2Nc1nc(-c2ccc(-c3ccccc3)cc2)cs1 (stereo not drawn) | 0.9* | 21* | 3 | 9.1* | 5.1* | 10* | 6.5* | 1 | 3 | 14* | 1
CCCCC[C@H](C)N1C[C@@H](COCc2ccccc2)Oc2cc(N3CCC[C@H]3COC)ccc2S1(=O)=O | 0 | 2 | · | 0 | 0 | · | · | · | · | · | ·
C[C@@H]1CN([C@@H](C)CO)C(=O)c2cc(Br)cnc2O[C@@H]1CN(C)S(C)(=O)=O | 0 | 0 | 0 | -1 | 0 | · | · | · | · | · | ·
O=C1C(C=Nc2ccc(F)cc2)=C(O)c2ccccc21 | 1 | 22* | 0 | 8.9* | 5.3* | 19* | 8.7* | 2 | 9.5* | 20* | 1
NS(=O)(=O)c1ccc(NC(=O)c2ccc(Cl)c(S(=O)(=O)NCc3ccco3)c2)cc1 | -1 | 3 | 0 | -1 | -3 | · | · | · | · | · | ·
CCNC(=S)NNC(=O)c1cc(-c2ccc(OC)cc2)nc2ccccc12 | 1 | 18* | -3 | 5 | 5.5* | 15* | 8.8* | · | · | 18* | 1
O=C(OCC(=O)N1CCN(c2ccccc2)CC1)c1ccccc1[N+](=O)[O-] | 0 | 15* | 3 | 4 | 6.2* | 9.4* | 3.6* | · | · | 10 | 1
SMILES | ssDAF-12 act | hgDAF12 agonist | DAX1 inh-1 | hcDAF12 agonist | DAX1 inh-2 | DAX1 conf | SF1 mutant ctr | LXRb hcDAF ctr | hcDAF12 ag | hgDAF12 conf | LXRb DAF12 ctr
Cc1cc(NC(=O)c2ccccc2Cl)ccc1NC(=O)c1ccccc1Cl | 0 | -1 | -1 | -3 | 0 | · | · | · | · | · | ·
O=C(N/N=C/c1cccnc1)c1cccc(Cl)c1 | -1 | 7 | 4 | 1 | 0 | · | · | · | · | · | ·
O=C(Nc1ccc(NC(=O)c2ccccn2)cc1)C(=O)Nc1ccc2c(c1)OCCO2 | -1 | 4 | 0 | 1 | 1 | · | · | · | · | · | ·
COc1ccc(/C=C/c2nc3ccccc3n2Cc2ccc(OC)c(OC)c2)cc1 | 0.9* | 27* | 0 | 7.7* | 5.9* | 19* | 6.8* | 1 | 8.6* | 15* | 1
COc1ccc(C(=O)Nc2cccc(OC)c2)cc1 | 1.0* | 16* | 1 | 4 | 5.4* | 14* | 0 | · | · | 16* | 1
C=CC(=O)NC1CCCCN(CC)C1=O (stereo not drawn) | -1 | -2 | · | -2 | 0 | · | · | · | · | · | ·
CC(=O)c1ccc2noc(-c3ccc(C)cc3)c2c1 | -1 | 3 | -1 | 0 | 0 | · | · | · | · | · | ·
O=C(Nc1ccc(SC(F)(F)F)cc1)c1ccccn1 | 1.1* | 22* | 0 | 8.4* | 6.1* | 15* | 3 | 2 | 11* | 20* | 1
Cc1ccc(CN2CCCCC(NC(=O)Nc3ccccc3)C2=O)cc1 (stereo not drawn) | -1 | 8 | · | 1 | -2 | · | · | · | · | · | ·
CC(=O)Nc1sc2c(c1C#N)CCCCC2 | -1 | 1 | 0 | -1 | 0 | · | · | · | · | · | ·
